Test results: ChEMBL document CHEMBL4513216, “Probing the Open Global Health Chemical Diversity Library for Multistage-Active Starting Points for Next-Generation Antimalarials” (ACS Infect Dis, 2020)
The whole screen tested about 68,000 compounds, of which about 2,700 (4%) showed an effect of 50% or more. The full list was thinned out, with strong results kept by preference.

What follows are compounds tested on Plasmodium berghei (assay: Screen against P. berghei liver stage (PbLuc), transformed with Luciferase, at 2uM). Settings: tested at 2 uM.
Type: functional, HepG2

Structure (SMILES) | INHIBITION [%]
O=S1(=O)C[C@@H]2[C@H](C1)N(Cc1cccc(O)c1)CCN2CC1CC1 | 59.94
COc1cc(CNC(=O)Nc2nnc(C(F)(F)F)s2)ccc1O | 45.4
CN(Cc1cccs1)c1cc(N2CCCC2CO)ncn1 (configuration not stated) | -25.71
Cn1ccc(C(=O)NCc2ccc(N3CCOCC3)nc2)cc1=O | 52.17
CCN1C(=O)CCCC12CCCN(C(=O)c1occc1C)C2 (configuration not stated) | 46.87
Cc1cc(C(=O)N2CCCCC2c2nc3cc(F)ccc3[nH]2)no1 (configuration not stated) | 33.92
Cc1ccc2nc(CN3CCN(C4CCCC4)C(=O)C3)cc(O)c2c1 | -87.32
N#Cc1ccc(CN2CCCN(C(=O)CCn3cncn3)CC2)cc1 | 12.43
Cc1nc(CN2CCCC(Cn3cc(CCO)nn3)C2)c2ccccn12 (configuration not stated) | -27.82
COc1ncc(C(=O)NCc2ccccc2)cn1 | 60.36
CC(C)NC(=O)c1cc2c(c3ccccc3n2C)n1C(=O)N(C)C | 9.21
CCc1[nH]ncc1C(=O)N1CCN(c2nc(C)cc(OC)n2)CC1 | 51.83
O=C(Nc1ncc[nH]1)c1cc(-c2cccnc2)n[nH]1 | -36.68
CS(=O)(=O)c1ccc(C(=O)NCc2nc3cc(F)ccc3[nH]2)cc1 | 44.61
COc1ccc(-c2nc(C#N)c(N(C)C)o2)cc1S(=O)(=O)N(C)C | -36.29
O=C([C@@H]1CCO[C@@H]2CCN(Cc3cccs3)C[C@H]21)N1CCCCO1 | 27.44
CCCN(Cc1cccc(OCCO)c1)Cc1ccccc1OC | -135.42
O=C(c1ccc(NC2CC2)nc1)N1CCCC(n2cccn2)C1 (configuration not stated) | 54.85
Cc1cc2c(=O)n3c(nc2s1)CCN(C(=O)c1cn(C)nc1C)CC3 | 66.16
Cc1cc(CN2CCCC(CNC(=O)Cn3cccn3)C2)oc1C (configuration not stated) | 2.9
Cc1nc(CC(=O)N2CCCCC2Cn2cccn2)cs1 (configuration not stated) | 60.64
Cc1nn(C)c(C)c1NC(=O)CN1CCc2c(nc(C(C)C)n2C)C1 | -31.89
Cc1cc(-c2cnc(NCc3ccc4c(c3)OCO4)nc2C(C)C)on1 | -0.95
Cc1ccc(CN(CCCn2ccnc2)Cc2cccs2)s1 | 32.53
NC(=O)NCCC(=O)N1CCC(c2cc(Cc3ccccc3)n[nH]2)CC1 | 42.27
CC(C)C(C#N)N1CCN(Cc2nccn2CC(F)(F)F)CC1 (configuration not stated) | -16.4

Structure (SMILES) | INHIBITION [%]
Cc1nc(C)c(CN2CCOC[C@H](Oc3ccccc3)C2)s1 | 64.92
Cc1nc(C2CCCN(C(=O)c3cnn(C4CCCCC4)c3)C2)no1 (configuration not stated) | -31.72
Fc1cnc(N2CCOC3(CCN(Cc4ccsc4)CC3)C2)nc1 | -35.12
O=C(O)CN1CCC2(CCc3ccccc32)CC1 | -2.19
CC(C)n1ncc2c1NC(=O)CC21C(=O)Nc2c(Cl)ccc(Cl)c21 (configuration not stated) | -40.36
Cc1cccc(CN2CCc3onc(CN(C)C)c3C2)n1 | 26.77
COc1ccccc1CNC(C)c1ccc(-n2ccnc2)cc1 (configuration not stated) | 18.85
O=C(NCc1cnc2n1CCN(CC1CCOCC1)C2)c1ccno1 | -14.52
CCn1nc(C)c(NC(=O)C(C)C)c1C | 12.62
Fc1cccc(F)c1Cn1c(C2CCNCC2)cc2cccnc21 | 13.17
O=C(CCn1cccn1)NCCOc1cccc(Cl)c1 | 8.78
O=C1COC2(CCN(S(=O)(=O)C3CC3)CC2)CN1c1cccnc1 | 10.37
CC(=O)NCCC1CCCCN1S(=O)(=O)c1cccc(Cl)c1 (configuration not stated) | -12.13
O=C(Nc1ncn(CC(=O)N2CCCCCC2)n1)C1CCCC1 | 35.23
CN(C)S(=O)(=O)N1CCC(Oc2ccc(C#N)cn2)CC1 | 31.38
COc1ccc(N(c2ccc(OC)cc2)c2ccc(C(=O)O)s2)cc1 | 14.95
N#Cc1cccc(N2CC3(CCN(C(=O)c4ccnnc4)C3)CC2=O)c1 (configuration not stated) | 25.24
CCOc1ccc(OCCN2CCC(N3CCNC3=O)CC2)cc1 | 12.81
CC(C)(C)OC(=O)NCC1CCCCN1Cc1cccnc1 (configuration not stated) | 24.05
CN(C)C(=O)N1CCO[C@@H]2CC(COCc3cccnc3)C[C@H]21 (some centres not stated) | 20.01
CCN(Cc1cnn(C)c1)C[C@H]1CC[C@@H](Cc2ccc(C)nc2)O1 | 55.84
NS(=O)(=O)c1ccc(F)c(C(=O)NCCSc2ccccn2)c1 | 32.97
O=C(c1cc(C2CC2)on1)N1CCC(Oc2ncccc2Cl)CC1 | -22.8
COc1nc2c(cc1C(=O)N1C[C@H](N)C[C@H]1C(=O)NC(C)C)CCC2 | 43.8
CCCN1CCC(Cc2noc(-c3cc4cccnc4nc3C)n2)CC1 | 38.91
O=C(NCc1ccccn1)NCC(c1ccco1)N1CCCC1 (configuration not stated) | 53.61
